Measured values reported in the supplement of paper PMC6555819.

Columns and labels:
Test in all cases: PBM binding z-score (relative to random genomic background probes); higher = stronger binding; sequences stand for … in GC…GCGATTGACAGCGTAGAATGAAGG
[1] = tested on: FXR:RXRa (NR concentration 270 nM, RXRa partner concentration 90 nM)
Outline: (§1)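 Probes were double-stranded and carried 34-nt variable regions with direct-repeat seeds, single-nucleotide variants, half-site ablations and random human genomic background sequences, printed on custom Agilent 4×180K protein-binding microarrays. Arrays were incubated 1 h with ligand-free nuclear receptor dimers in PBS pH 7.4, 2% milk, 0.02% Triton X-100, 1 mM DTT, 0.2 mg/mL BSA and 0.4 mg/ml salmon testes DNA. Antibodies against each partner (one per run) detected binding, and scanned fluorescence was regression-normalized. Binding z-scores use the random background probes as reference.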

[2] = tested on: LXRa:RXRa (NR concentration 270 nM, RXRa partner concentration 90 nM)
Outline: as §1

[3] = tested on: LXRa homodimer (NR concentration 270 nM)
Outline: as §1

[4] = tested on: LXRb:RXRa (NR concentration 270 nM, RXRa partner concentration 90 nM)
Outline: as §1

[5] = tested on: LXRb homodimer (NR concentration 270 nM)
Outline: as §1

[6] = tested on: PPARa:RXRa (NR concentration 270 nM, RXRa partner concentration 90 nM)
Outline: as §1

[7] = tested on: PPARg:RXRa (NR concentration 180 nM, RXRa partner concentration 90 nM)
Outline: as §1

[8] = tested on: PPARg:RXRa 270nM:90nM, anti-RXR (NR concentration 270 nM, RXRa partner concentration 90 nM)
Outline: as §1

[9] = tested on: PPARg:RXRa 30nM:10nM, anti-RXR (NR concentration 30 nM, RXRa partner concentration 10 nM)
Outline: as §1

[10] = tested on: PPARg:RXRa 90nM:30nM, anti-RXR (NR concentration 90 nM, RXRa partner concentration 30 nM)
Outline: as §1

Sequence	PBM binding z-score [1]	PBM binding z-score [2]	PBM binding z-score [3]	PBM binding z-score [4]	PBM binding z-score [5]	PBM binding z-score [6]	PBM binding z-score [7]	PBM binding z-score [8]	PBM binding z-score [9]	PBM binding z-score [10]
AATACAGGGTCATCGTAGGCCAGAATACGCACAG	7.14	6.31	2.07	4.74	1.07	5.64	6.6	5.68	2.64	4.45
CCAGACAGGTGAAAGGTAACTCAGTCTGGTACGC	0.692	0.861	-0.121	1.01	-0.274	3.53	6.06	5.9	4.26	6.73
GGAACGACGGCAAAGTTGATAGCATCTGTCGACG	-0.522	-0.556	-0.557	-0.755	-0.926	0.00733	1.01	1.58	0.147	1.28
TCTTCTAGATCAAAGGTTAAGAAAGCCGAAGCCT	1.43	1.87	-0.049	2.13	0.536	4.9	7.46	8.19	8.13	8.51
AGAATGAGGTTATACGTAGATCAGGAAAGAAAGT	2.11	1.99	0.118	1.76	0.0606	3.08	2.02	1.97	0.878	1.47
GCTGCTAGGTCAAGTTGGTCAGCTAACGGGTACG	4.8	3.29	0.651	2.31	0.442	3.64	2.48	2.94	0.55	2.09
CCTTACGGGTCACTCCAAGTTATAGCATCGGAGT	4.3	4.77	0.264	2.99	0.193	4.54	3.18	3.68	1.12	2.66
ATACCAAGGTGATAGTGAGGTCGTTGATACTAAC	1.53	1.39	0.943	1.4	0.0823	1.81	0.759	0.98	0.458	0.738
GCAGACAGGTGAAACGCAGTTAACTCAGGGTGGC	-0.413	-0.168	-0.315	-0.381	-1.38	0.714	0.486	-0.149	-0.977	-0.452
ATATGTAGGTTATCGGGTGATTCAGTTTGCGCAT	0.87	1.16	0.949	1.33	0.879	3.39	5.08	5.04	2.59	4.28
CCGACCGGGGCATAAGGTTACCATAAGCCAGCCC	0.604	1.92	-0.254	0.72	-1.04	1.75	1.09	1.45	-0.188	0.731
TCATATAGGAAAAGGTGAAAGTCGAACGATATGA	1.2	1.15	-0.161	1.4	-0.24	2.46	1.45	3.09	4.54	4.05
GCAGACAGGTGAAACGCAGGTAACTCTGGGTGGC	-0.204	-0.034	-0.674	-0.472	-1.14	0.489	0.484	0.284	-0.673	-0.347
GGAACGAGGGCAAGTAGATAGCAGAGTTTGATGG	0.456	0.278	-0.397	-0.016	-0.00645	1.36	1.21	0.904	0.0838	0.493
CTACCAAGGTGATCAAGGTCGTTGATTACTATTC	0.873	0.837	0.0949	1.29	-0.12	1.65	0.258	0.508	-0.15	0.529
TCTCGGACGACACGAAAGGTCAGAGCTCGACATC	2.91	3.74	2.39	3.3	0.313	3.69	1.12	2.86	2.84	2.66
GCGACTGGGGCATCACCAGGTTACCATAACTTAA	-0.25	-0.178	-0.0644	0.637	-0.712	1.02	1.1	0.672	-0.379	0.216
CCTATTCGTTGACCATAAGGGCAACCGAAGCTCG	0.737	0.584	0.874	0.578	1.19	0.766	0.4	0.418	0.115	0.223
CCTCGGAGGACAGAAGGTTAGAGCTGTCCGCTTT	0.0561	0.0136	-0.236	-0.312	-1.14	-0.123	-0.506	-0.434	-0.944	-0.855

Sequence	PBM binding z-score [1]	PBM binding z-score [2]	PBM binding z-score [3]	PBM binding z-score [4]	PBM binding z-score [5]	PBM binding z-score [6]	PBM binding z-score [7]	PBM binding z-score [8]	PBM binding z-score [9]	PBM binding z-score [10]
CGTCCAAGTTCAACTAAGGTAACGTAAAGCACGC	4.27	3.59	1.01	2.17	0.515	3.15	1.14	1.5	0.189	0.966
ACTAGCAGGCCAAGCTTGGGTCACTCAAACAAAG	-0.0796	0.111	-0.692	0.455	-0.932	1.22	0.00964	0.21	-0.684	-0.194
AACGAAAGGTCGTGAGGTGAGTATACAGAAAGGC	5.67	4.36	0.174	3.32	-0.0859	5.07	4.41	4.6	1.54	3.21
CGAACTAGGTCAAGAGGTCAAAGTCCGCTTCCCG	7.13	6.37	6.49	5.6	1.59	6.58	10.1	7.94	7.44	8.35
CGCCCAAGGTCAAGGTCAGTGAAAGAGACTCGAA	7.66	5.71	1.02	4.47	1.05	5.96	6.1	5.9	2.41	4.9
TCATATAGGTAATACAGGTGAATGTCGGCATCTA	1.12	1.39	0.495	0.986	0.337	1.84	1.73	2.58	4.19	3.28
CAAACTAGGTCGAGAGGTCAAAGTCCGCTTCCCG	5.34	5.53	4.87	4.61	1.17	5.6	6.98	6.37	4.44	6.54
ATCTCTAGGTAAAACTTCAGTGAATCCCGAGGAT	0.0366	0.047	-0.183	-0.182	0.628	0.249	0.323	0.56	0.176	0.539
TCTATTAGTTGAAGGGCAACCCACGAGTCCGTTT	0.7	1.04	0.728	1.18	0.631	1.08	0.343	2.04	3.83	2.89
ACAGACAGGTGATGAAGGTAACTCAAGCTATCAT	-0.102	-0.296	-0.525	-0.0355	-0.354	0.0252	0.537	-0.224	0.113	-0.261
GCTAGTTGGTCAGTAAAAGGTCAAACACCGGTCG	3.88	5.14	6.12	4.91	1.54	4.71	2.68	4.45	2.84	4.37
CGTCAATGTTCAACTAAGGTAACGTAAAGCACGC	0.964	0.0385	0.177	0.536	0.375	0.376	0.538	-0.0311	-0.0519	0.0418
TCTTGTAGATCAACAGGAGGTTACGAAAGATCGA	0.309	1.28	0.0638	0.991	-0.0897	1.55	0.26	1.65	2.53	1.91
CCTACTGGCCCATTCAGAGGTCATTGATCATATG	2.81	4.4	6.69	3.76	0.83	3.28	0.571	1.44	0.377	1.09
AGAATGAGGTTACCAATGATCAGGGAAACGCTTG	1.77	3.21	-0.495	1.67	-0.399	3.33	2.55	2.4	1.21	1.7
TGAATGAGGTTAAAGATCAGGGTACGTGGCGTCG	2.96	2.35	-0.149	1.67	0.353	4.43	5.59	6.33	4.71	6.42
ATATGTAAGTTAAGGGTCATTCAGGTTGGTTCGC	4.42	4.64	3.27	4.11	1.56	5.03	6.82	7.16	6.71	7.81
CGTCCAAGGTCAAAGGTCAGTGAAGAGATGACGG	8.56	7.07	3.31	6.61	1.67	7.33	10.8	8.93	8.26	9.54
CGTCCAAGGTCAGCAGCTCAGTGAAAGCGACGTG	5.06	3.06	-0.124	2.14	-0.454	4	1.68	2.61	0.139	1.47
